# Source: PubChem BioAssay
# For some assays here: Entries with a potency or affinity are not part of this list. Results filed as inconclusive are left out. Activity calls are given as the source filed them.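 Rule for the calls, unless noted: active = falling signal with fitted half-maximal potency no higher than twice the top valid tested dose; inconclusive = poor fit quality, or flat fit spanning -70% to -30%; inactive = potency over limit, rising signal, or flat fit inside 30%.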
# Legend:
# [1] = binders of probe aFSTL3 on microarray, primary screen, stem cell growth factor project, biochemical, small-molecule microarray, fluorescence 635/667 (AID 1064); details: higher = more signal;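 note: measures binding of the biotinylated anti-FSTL3 antibody to printed compounds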
# [2] = binders from COS7 lysate, DM2A8 probe, primary screen, torsin A project, cell lysate, small-molecule microarray, fluorescence 635/667 (AID 1065); details: higher = more signal, COS7 lysate expressing mutant human TOR1A
# [3] = binders of probe aFGF2 on microarray, primary screen, stem cell growth factor project, biochemical, small-molecule microarray, fluorescence 635/667 (AID 1067); details: higher = more signal;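 note: measures binding of biotinylated aFGF2 protein to printed compounds on slides; z-score merges feature fluorescence and signal-to-noise across triplicate slides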
# [4] = binders of probe aFGF10 on microarray, primary screen, stem cell growth factor project, biochemical, small-molecule microarray, fluorescence 635/667 (AID 1071); details: higher = more signal;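 note: score merges 667 nm spot intensity and signal to noise from triplicate slides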
# [5] = molecular target: Neurogenic locus notch homolog protein 2 (Homo sapiens) (UniProt Q04721); experiment: Notch2 binders on small-molecule microarrays, primary screen, biochemical, small-molecule microarray, 635 nm fluorescence, stem cell growth factors (AID 1073); details: Notch2 binding, higher = more signal
# Sequence of Neurogenic locus notch homolog protein 2 (Homo sapiens) (Q04721 whole entry, looked up, canonical isoform): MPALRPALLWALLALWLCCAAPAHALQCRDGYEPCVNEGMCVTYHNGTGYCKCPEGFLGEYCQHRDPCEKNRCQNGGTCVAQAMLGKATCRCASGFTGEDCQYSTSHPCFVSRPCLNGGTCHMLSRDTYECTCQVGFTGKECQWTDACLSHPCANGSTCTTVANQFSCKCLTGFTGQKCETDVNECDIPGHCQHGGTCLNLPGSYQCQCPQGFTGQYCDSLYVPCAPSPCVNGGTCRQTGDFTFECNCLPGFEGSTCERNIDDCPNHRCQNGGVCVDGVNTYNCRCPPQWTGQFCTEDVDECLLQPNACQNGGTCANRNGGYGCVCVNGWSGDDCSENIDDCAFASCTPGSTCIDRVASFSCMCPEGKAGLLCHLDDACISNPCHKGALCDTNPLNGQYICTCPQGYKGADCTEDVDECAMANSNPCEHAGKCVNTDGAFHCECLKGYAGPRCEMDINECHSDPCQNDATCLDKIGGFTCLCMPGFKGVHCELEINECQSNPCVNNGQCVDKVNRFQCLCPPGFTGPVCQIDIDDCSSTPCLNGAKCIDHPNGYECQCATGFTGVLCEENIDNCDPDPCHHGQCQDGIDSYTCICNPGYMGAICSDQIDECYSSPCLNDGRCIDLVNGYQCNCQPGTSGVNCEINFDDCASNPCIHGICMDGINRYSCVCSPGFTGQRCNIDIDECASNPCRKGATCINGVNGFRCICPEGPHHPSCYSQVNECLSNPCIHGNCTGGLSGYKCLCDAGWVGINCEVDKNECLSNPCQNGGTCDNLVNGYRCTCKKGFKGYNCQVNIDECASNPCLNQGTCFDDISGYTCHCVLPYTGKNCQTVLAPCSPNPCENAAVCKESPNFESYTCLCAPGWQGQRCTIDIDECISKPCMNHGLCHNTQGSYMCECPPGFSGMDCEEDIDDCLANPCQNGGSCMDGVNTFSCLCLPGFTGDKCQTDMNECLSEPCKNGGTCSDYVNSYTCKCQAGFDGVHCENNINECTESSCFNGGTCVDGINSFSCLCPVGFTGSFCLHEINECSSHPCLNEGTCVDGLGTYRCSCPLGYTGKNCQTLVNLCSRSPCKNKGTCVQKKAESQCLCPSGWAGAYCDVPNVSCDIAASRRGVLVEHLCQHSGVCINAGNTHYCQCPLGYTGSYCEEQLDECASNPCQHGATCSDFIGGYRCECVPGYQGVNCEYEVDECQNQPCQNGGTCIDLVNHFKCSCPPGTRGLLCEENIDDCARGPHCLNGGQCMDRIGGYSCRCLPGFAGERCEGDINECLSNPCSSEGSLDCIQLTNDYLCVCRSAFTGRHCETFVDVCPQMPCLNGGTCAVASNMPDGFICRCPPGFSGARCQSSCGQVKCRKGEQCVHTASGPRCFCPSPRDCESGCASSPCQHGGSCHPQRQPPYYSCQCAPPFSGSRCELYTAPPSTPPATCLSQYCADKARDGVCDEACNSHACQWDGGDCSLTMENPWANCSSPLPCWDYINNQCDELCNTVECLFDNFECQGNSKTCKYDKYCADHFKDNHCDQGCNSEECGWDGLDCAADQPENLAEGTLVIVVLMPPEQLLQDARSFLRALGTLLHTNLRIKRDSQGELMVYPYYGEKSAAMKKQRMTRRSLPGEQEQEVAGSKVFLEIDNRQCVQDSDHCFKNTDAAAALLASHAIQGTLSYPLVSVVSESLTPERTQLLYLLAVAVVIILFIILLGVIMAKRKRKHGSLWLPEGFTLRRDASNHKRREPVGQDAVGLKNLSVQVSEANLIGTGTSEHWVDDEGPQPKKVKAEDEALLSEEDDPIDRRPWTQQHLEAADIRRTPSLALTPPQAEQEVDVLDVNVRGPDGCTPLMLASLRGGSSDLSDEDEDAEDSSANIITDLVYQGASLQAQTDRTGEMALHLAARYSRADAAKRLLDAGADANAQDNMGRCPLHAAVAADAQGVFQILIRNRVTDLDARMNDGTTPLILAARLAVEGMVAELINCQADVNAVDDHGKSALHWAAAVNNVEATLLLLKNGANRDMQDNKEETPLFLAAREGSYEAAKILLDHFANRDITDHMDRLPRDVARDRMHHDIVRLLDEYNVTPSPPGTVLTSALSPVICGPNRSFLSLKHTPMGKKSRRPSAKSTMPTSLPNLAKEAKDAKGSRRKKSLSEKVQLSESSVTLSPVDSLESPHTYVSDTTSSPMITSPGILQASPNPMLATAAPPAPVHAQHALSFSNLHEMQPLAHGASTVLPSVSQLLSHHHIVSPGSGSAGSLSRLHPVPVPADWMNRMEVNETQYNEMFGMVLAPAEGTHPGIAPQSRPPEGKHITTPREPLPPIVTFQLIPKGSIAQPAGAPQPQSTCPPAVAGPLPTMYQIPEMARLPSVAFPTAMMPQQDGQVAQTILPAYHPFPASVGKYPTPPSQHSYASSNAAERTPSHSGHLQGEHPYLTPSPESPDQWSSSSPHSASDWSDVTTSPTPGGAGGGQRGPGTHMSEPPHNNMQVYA
# [6] = molecular target: Pro-neuregulin-1, membrane-bound isoform (Homo sapiens) (UniProt Q02297); experiment: NRG1 binders on small-molecule microarrays, primary screen, psychiatric disease protein project, biochemical, small-molecule microarray, fluorescence 635/667 (AID 1075); details: NRG1 binding, 635 nm fluorescence, higher = more signal;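 note: score combines 667 nm spot fluorescence with signal to noise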
# Sequence of Pro-neuregulin-1, membrane-bound isoform (Homo sapiens) (Q02297 whole entry, looked up, the tested form may be a part, canonical isoform): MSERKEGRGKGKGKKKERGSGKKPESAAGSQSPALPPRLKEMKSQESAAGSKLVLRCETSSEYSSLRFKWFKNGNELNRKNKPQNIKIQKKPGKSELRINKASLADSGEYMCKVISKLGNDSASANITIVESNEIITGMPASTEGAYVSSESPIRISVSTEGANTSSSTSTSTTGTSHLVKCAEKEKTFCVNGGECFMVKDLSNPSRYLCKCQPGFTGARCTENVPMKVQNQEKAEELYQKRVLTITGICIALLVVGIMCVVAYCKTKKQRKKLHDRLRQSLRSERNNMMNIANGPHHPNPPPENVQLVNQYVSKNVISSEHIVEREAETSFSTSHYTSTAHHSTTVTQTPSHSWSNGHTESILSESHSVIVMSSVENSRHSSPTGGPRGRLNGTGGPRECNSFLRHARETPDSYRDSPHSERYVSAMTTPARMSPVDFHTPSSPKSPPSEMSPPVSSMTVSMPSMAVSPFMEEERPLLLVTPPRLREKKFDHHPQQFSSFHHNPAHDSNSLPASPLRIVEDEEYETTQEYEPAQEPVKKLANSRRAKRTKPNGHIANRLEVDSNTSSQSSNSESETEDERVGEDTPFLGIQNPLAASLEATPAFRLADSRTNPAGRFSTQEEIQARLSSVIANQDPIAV
# [7] = system: Neuregulin-1 EGF-like domain; experiment: binders of neuregulin-1 EGF-like domain, primary screen, biochemical, small-molecule microarray, 635 nm fluorescence (AID 1081); details: small-molecule microarray binding, higher = more signal;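 note: binding of the protein to compounds printed on small-molecule microarray slides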
# [8] = FRG1 promoter luciferase signal modulators, primary screen, FRG1 inhibition for FSHD, cell-based, C2C12 myotubes, firefly/Renilla luciferase, luminescence (AID 1084); details: higher = more signal, called active from +8 up or from −8 down
# [9] = binders of probe aFST on microarray, primary screen, stem cell growth factor project, biochemical, small-molecule microarray, fluorescence 635/667 (AID 1086); details: higher = more signal;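 note: score merges 667 nm fluorescence with signal-to-noise of each printed compound spot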
# [10] = binders of probe aHhip on microarray, primary screen, stem cell growth factor project, biochemical, small-molecule microarray, fluorescence 635/667 (AID 1087); details: higher = more signal;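 note: score merges spot fluorescence at 667nm with spot signal to noise ratio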
# [11] = system: PRMT1 (protein arginine N-methyltransferase 1); experiment: PRMT1 binders on small-molecule microarrays, primary screen, biochemical, small-molecule microarray, 635 nm fluorescence (AID 1088); details: small-molecule microarray binding, higher = more signal;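 note: binding of Prmt1 protein to compounds spotted on small-molecule microarray slides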
# [12] = yeast growth modulation, basal conditions, primary screen, YJM789 clinical isolate, OD600, 24 h (AID 1089);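 note: growth of clinical yeast isolate S. cerevisiae YJM 789 seeded 1000 cells per well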; details: S. cerevisiae YJM789 growth, higher = more signal, called active from +8 up or from −8 down
# [13] = fission yeast growth modulation, primary screen, strain 972, OD600, 24 h, no modulator (AID 1090);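 note: basal condition with compound alone and no growth modifier present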; details: S. pombe 972 growth, higher = more signal, called active from +8 up or from −8 down
# [14] = S. cerevisiae growth modulation with rapamycin, primary screen, strain BY4716, OD600, 96 h (AID 1091); details: higher = more signal, called active from +8 up or from −8 down
# [15] = molecular target: Torsin-1A-interacting protein 2 (Homo sapiens) (UniProt Q8NFQ8); experiment: LULL1 binders on small-molecule microarray, primary screen, cell lysate, human LULL1 lysate, 635/667 nm fluorescence (AID 1092); details: hLULL1 lysate binding, 635 nm fluorescence, higher = more signal;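 note: probe is lysate of COS7 cells overexpressing human LULL1; score merges per-feature 667 nm fluorescence with signal-to-noise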
# Sequence of Torsin-1A-interacting protein 2 (Homo sapiens) (Q8NFQ8 whole entry, looked up): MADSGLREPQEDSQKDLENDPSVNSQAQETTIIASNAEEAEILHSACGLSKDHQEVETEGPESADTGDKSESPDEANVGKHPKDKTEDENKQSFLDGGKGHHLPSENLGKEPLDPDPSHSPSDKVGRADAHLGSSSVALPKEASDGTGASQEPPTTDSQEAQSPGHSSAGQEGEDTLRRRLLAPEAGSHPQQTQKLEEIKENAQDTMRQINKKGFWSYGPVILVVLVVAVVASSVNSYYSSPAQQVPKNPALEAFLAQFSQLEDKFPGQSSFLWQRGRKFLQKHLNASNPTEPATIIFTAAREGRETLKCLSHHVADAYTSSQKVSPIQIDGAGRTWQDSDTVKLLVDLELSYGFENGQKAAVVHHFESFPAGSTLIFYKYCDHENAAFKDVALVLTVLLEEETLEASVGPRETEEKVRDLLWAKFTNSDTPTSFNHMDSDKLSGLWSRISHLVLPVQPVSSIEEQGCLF
# [16] = E. coli growth modulation, two-sided OD650, primary screen, E. coli filamentation project, strain DRC41, 24 h (AID 1093); details: OD650, 24 h, higher = more signal, called active from +8 up or from −8 down;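 note: MC1000 strain lacking acrAB efflux and sulA so SOS filamentation is blocked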
# [17] = Cryptococcus neoformans growth inhibition, dose response, Alamar Blue, cherry-picks (AID 686998); details: 24 h; series mostly up to 35 µM
# [18] = inducers of Cryptococcus neoformans cell lysis, dose response, AK release luminescence, cherry-picks (AID 687000;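 active = fitted dose curve reaches 40% lysis signal rise at or below the highest valid concentration tested for that sample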;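 note: luminescent detection of adenylate kinase leaking from lysed yeast; 0% = median neutral control signal and 100% = double that signal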); details: C. neoformans lysis, adenylate kinase release luminescence, 4 h, 100% = twice the neutral-control signal; series mostly up to 15 µM
# [19] = HepG2 cell cytotoxicity, dose response, cytotoxicity control, cherry-picks, set 2 (AID 687002;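 active = a dose-response fit showing signal loss, with half-maximal concentration no higher than twice the top tested dose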); details: HepG2 viability, ATP luminescence (CellTiter-Glo), 48 h; series mostly up to 26 µM
SMILES,composite z-score [1],composite z-score [2],composite z-score [3],composite z-score [4],composite z-score [5],composite z-score [6],composite z-score [7],z-score [8],composite z-score [9],composite z-score [10],composite z-score [11],z-score [12],z-score [13],z-score [14],composite z-score [15],z-score [16],outcome [17],outcome [18],outcome [19]
C=CC[C@@H](OC(=O)Nc1ccc(SC)cc1)c1ccc(OCCO)cc1,1.15,-0.325,-0.175,-0.932,-1.77,0.767,0.801,4.02 (inactive),-0.464,-0.251,-0.306,-0.0227 (inactive),-3.88 (inactive),0.0294 (inactive),2.42,1.4 (inactive),,,
CC(C)CNC(=O)[C@@H]1c2ccccc2C(=O)N(Cc2ccc(OC(F)(F)F)cc2)[C@H]1c1ccc(CO)cc1,-0.0768,0.849,-0.0095,0.34,0.988,1.15,1.21,-2.61 (inactive),0.941,-0.206,1.54,-1.87 (inactive),-2.91 (inactive),-1.06 (inactive),3.01,3.96 (inactive),,,
COc1ccc(CCNC(=O)[C@@]2(Sc3ccc(C)cc3)CC(=O)N(Cc3ccccc3)[C@@H]2c2ccc(CO)cc2I)cc1,-1.07,0.461,-0.187,-0.111,-0.0768,0.0114,0.388,-1.58 (inactive),-0.32,-0.616,0.471,0.44 (inactive),-1.66 (inactive),2.72 (inactive),1.87,0.485 (inactive),,,
CN(C[C@H]1N[C@@H](CO)[C@H]1c1ccc(-c2cccc(F)c2)cc1)S(C)(=O)=O,,,,,,,,,,,,,,,,,inactive,inactive,
CC(C)N1CC=CC23O[C@@H]4/C=C\CCCOC(=O)C4[C@H]2C(=O)N(CCCO)[C@@H]3C1=O (some centres undefined),0.495,2.3,-0.01,0.215,-0.615,0.0034,1.14,1 (inactive),-0.623,-0.374,-0.78,0.759 (inactive),-0.76 (inactive),0.752 (inactive),2.15,1.77 (inactive),,,
O=C1N(CCS(=O)(=O)c2ccccc2)Cc2ccccc2[C@@H]2OC(c3ccc(OCCCO)cc3)=N[C@]12Cc1ccccc1,1.02,0.397,0.196,0.849,1.5,1.84,1.39,-2.88 (inactive),0.843,-0.338,1.53,2.44 (inactive),1.46 (inactive),9.7 (active),3.4,0.552 (inactive),,,
C=CCN1C(=O)[C@@]2(O[C@@H](CCO)[C@H]([Si](C)(C)c3ccc(OC)cc3)[C@H]2C)c2cc(N3C(=O)c4cccc5cccc3c45)ccc21,-0.149,0.0485,-0.113,0.349,0.24,0.769,0.876,-1.42 (inactive),-0.169,-0.0994,1.18,2.89 (inactive),1.89 (inactive),36.3 (active),1.15,1.93 (inactive),,,
COc1ccc([Si](C)(C)[C@@H]2[C@@H](CCn3cc([C@H](O)c4ccccc4)nn3)O[C@]3(C(=O)N(C)c4c(Br)cc(C)cc43)[C@H]2C)cc1,0.114,0.301,-0.116,-0.246,-0.802,-0.115,-0.288,-2.54 (inactive),-0.43,0.154,-0.0221,-2.54 (inactive),-0.793 (inactive),0.406 (inactive),0.215,2.87 (inactive),,,
CCC(=O)N(C)C[C@H]1Oc2cc(-c3ccccc3)ccc2S(=O)(=O)N([C@H](C)CO)C[C@H]1C,,,,,,,,,,,,,,,,,inactive,inactive,inactive
C=CCNC(=O)[C@@H]1[C@H]2C(=O)O[C@H](c3ccccc3)[C@H](c3ccccc3)N2[C@H](c2ccc(O)cc2)[C@@]12C(=O)Nc1ccc(C#Cc3ccc(OC)cc3)cc12,-0.112,0.712,0.0356,0.69,1.46,0.489,1.16,0.606 (inactive),0.496,-0.0672,1.54,-0.147 (inactive),-1.67 (inactive),2.97 (inactive),1.96,2.8 (inactive),,,
C=C(CCCC)/C(=C/C[C@H](OC(=O)c1ccncc1)c1ccc(CO)o1)c1cnc2ccccc2c1,-0.408,0.536,-0.0332,0.941,1.41,-0.185,1.04,-0.587 (inactive),0.761,0.265,1.56,3.23 (inactive),-1.99 (inactive),-0.516 (inactive),1.89,0.74 (inactive),,,
COc1ccc(N(CC(=O)NCCSCc2ccc(C)cc2)S(=O)(=O)c2ccccc2)cc1,,,,,,,,,,,,,,,,,inactive,inactive,inactive
C=CCOC(=O)[C@H]1[C@@H]2C(=O)O[C@@H](c3ccccc3)[C@@H](c3ccccc3)N2[C@@H](c2ccc(OCCOC(=O)[C@H]3C[C@H]4C(=O)N5CCC[C@H]5C(=O)N4[C@H]3c3cccc(OCCO)c3)cc2)[C@]12C(=O)Nc1ccccc12,-0.113,0.984,-0.147,0.363,0.0945,1.06,1.24,0.176 (inactive),0.406,-0.182,1.53,0.766 (inactive),-0.347 (inactive),2.43 (inactive),2.04,1.83 (inactive),,,
C=CCC(OC(C)=O)[C@@H]1[C@@H](N(Cc2ccc(-c3ccccc3)cc2)C(=O)c2ccc(-c3ccccc3)cc2)c2cc(OCCCO)ccc2N1C(=O)c1ccc(-c2ccccc2)cc1 (some centres undefined),0.54,0.054,0.032,-0.0598,-0.0106,-0.333,-0.864,-0.0089 (inactive),0.214,-0.146,-0.655,-0.611 (inactive),-0.811 (inactive),0.131 (inactive),0.399,1.99 (inactive),,,
COCCCNC(=O)[C@@]1(CCS(=O)(=O)c2ccccc2)N=C(c2ccc(OCCCO)cc2)O[C@H]1c1ccccc1CN=[N+]=[N-],1.06,0.865,0.331,1.12,1.25,1.01,1.22,-0.891 (inactive),1.25,0.0515,1.54,-1.61 (inactive),-1.21 (inactive),0.468 (inactive),2.65,2.4 (inactive),,,
O=C(CN1CCOCC1)N1CC[C@@H]2[C@@H](CO)Nc3ccc(-c4ccccc4F)cc3[C@@H]21,,,,,,,,,,,,,,,,,inactive,inactive,inactive
C=C1C=C(Br)C2(OCCCO2)[C@H]2OC12 (some centres undefined),-0.199,0.249,-0.128,0.325,-0.175,-0.188,-0.221,1.04 (inactive),0.206,0.0274,-0.83,-0.23 (inactive),-0.54 (inactive),0.405 (inactive),-0.38,0.294 (inactive),,,
CC(C)NC(=O)[C@@H]1c2ccccc2C(=O)N(Cc2cc(F)cc(C(F)(F)F)c2)[C@H]1c1ccc(CO)cc1,1.02,-0.197,-0.141,-1.12,-0.636,0.433,0.844,0.842 (inactive),0.136,-0.149,-0.305,-0.354 (inactive),-0.92 (inactive),-1.17 (inactive),2.48,1.52 (inactive),,,
C=CCNC(=O)[C@@H]1[C@H]2C(=O)O[C@H](c3ccccc3)[C@H](c3ccccc3)N2[C@H](c2ccc(O)cc2)[C@@]12C(=O)Nc1ccccc12,-0.156,0.654,-0.0521,0.0546,-0.554,1.31,0.574,0.674 (inactive),-0.0542,-0.251,1.45,0.455 (inactive),-1.32 (inactive),1.89 (inactive),2.8,2.14 (inactive),,,
CC(=O)NCCCC[C@@H]1NC(=O)[C@@H]2C[C@H](C(=O)O)[C@H](c3cccc(OCCO)c3)N2C1=O,-0.16,0.619,-0.112,0.321,0.124,0.0677,1.31,0.356 (inactive),0.199,-0.153,1.55,1.18 (inactive),-0.201 (inactive),1.46 (inactive),0.654,0.809 (inactive),,,
C=CCN1C(=O)[C@@]2(O[C@@H](CCn3cc(CCO)nn3)[C@H]([Si](C)(C)c3ccc(OC)cc3)[C@H]2C)c2cc(NC(=O)c3ccc(OC)cc3)ccc21,-0.0186,0.463,-0.0493,0.051,0.0039,0.457,0.672,-2.22 (inactive),0.309,-0.0994,1.49,-0.0986 (inactive),-1.27 (inactive),-0.738 (inactive),0.674,1.31 (inactive),,,
[N-]=[N+]=NCc1ccccc1C[C@]1(C(=O)NCc2ccccc2)N=C(c2ccc(OCCCO)cc2)O[C@H]1c1ccccc1,1.45,1.21,0.135,0.17,1.15,0.994,0.97,-2.74 (inactive),0.407,-0.224,0.544,2.2 (inactive),2.85 (inactive),35.5 (active),2.47,1.85 (inactive),,,
